Test systems include K-562 leukemia; MALME-3M melanoma; MDA-MB-231 breast; SF-268 CNS; SF-295 CNS; SF-539 CNS; UACC-257 melanoma; M14 melanoma; HCT-15 colon; HT29 colon; SNB-75 CNS; SNB-19 CNS; U251 CNS; PC-3 prostate; SK-MEL-5 melanoma; UACC-62 melanoma; LOX IMVI melanoma; SK-MEL-2 melanoma; SK-MEL-28 melanoma.
Holding throughout (assay): NCI-60 one-dose screen, 48 h (100 = growth as untreated, 0 = no growth, -100 = all killed)
What all share (settings): 10 µM

For 9 compounds, growth results are on record in PubChem BioAssay (NCI).

SMILES strings stand for the structures. This is part of a sample that, as a whole, favours compounds with a hit. Of some 83,000 tested, about 20% had one in any assay.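 The endpoint reported here, percent growth, reads 100 for growth as untreated, 0 for no net growth and -100 for all cells dead.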 A number with no mark means an inactive call. Activity calls are given as the source filed them. How the source made its calls: active means growth percent below 10; inactive means the rest.

Take `COc1cc(/C(=C2/O[C@@H]([C@H]3COC(C)(C)O3)[C@H]3OC(C)(C)O[C@@H]23)c2ccc3ccccc3c2)cc(OC)c1OC`: the growth with K-562 leukemia is 28.1%; with MALME-3M melanoma, -25.4% (active); in the assay on MDA-MB-231 breast it was 13.6%; in the assay with SF-268 CNS, -16.9% (active); in the assay on SF-295 CNS, 46.6%; in the assay with SF-539 CNS it was 26.4%. Further, the growth was 45.9% in the assay on UACC-257 melanoma; 62.8% with M14 melanoma; 59.7% in the assay on HCT-15 colon; 41% with HT29 colon; 41.1% with SNB-75 CNS; 29% in the assay on SNB-19 CNS. Also, the growth in the assay on U251 CNS was 18%; with PC-3 prostate, 27%; with SK-MEL-5 melanoma it was 38.3%; in the assay with UACC-62 melanoma, 46.5%; in the assay with LOX IMVI melanoma, 46.4%; with SK-MEL-2 melanoma, -49.7% (active).
As for `ClCCOCCn1cnc2c(Cl)nc(Cl)nc21`, the growth in the assay on K-562 leukemia is 28.2%; in the assay on MALME-3M melanoma, 112%; in the assay with MDA-MB-231 breast it was 58.2%; in the assay on SF-268 CNS, 45.3%; in the assay on SF-295 CNS, 70.2%; with SF-539 CNS, 96.8%. For the same compound, the growth in the assay with UACC-257 melanoma was 59.9%; with M14 melanoma, 46.5%; with HT29 colon, 36.6%; in the assay with SNB-75 CNS, 57.1%; with SNB-19 CNS, 88.2%; with U251 CNS, 67.3%. Moreover, the growth with PC-3 prostate was 35.2%; with SK-MEL-5 melanoma, 52.3%; with UACC-62 melanoma, 45.1%; in the assay on LOX IMVI melanoma, -13.9% (active); in the assay with SK-MEL-28 melanoma, 72.8%; in the assay on SK-MEL-2 melanoma, 67.6%.
Take `COC(=O)c1ccc(=O)oc1`: the growth was 86.8% in the assay on K-562 leukemia; 101% in the assay on MALME-3M melanoma; 98.1% with MDA-MB-231 breast; 104% with SF-268 CNS; 102% in the assay with SF-295 CNS; 95.8% with SF-539 CNS. Also, the growth was 100% with UACC-257 melanoma; 101% in the assay with M14 melanoma; 113% in the assay with HT29 colon; 91.1% with SNB-75 CNS; 103% in the assay on SNB-19 CNS; 97.4% in the assay with U251 CNS. Moreover, the growth was 91.5% in the assay on PC-3 prostate; 103% in the assay with SK-MEL-5 melanoma; 93.6% with UACC-62 melanoma; 98.4% in the assay with LOX IMVI melanoma; 91.9% with SK-MEL-2 melanoma.
Regarding `COC(=O)C(=C\c1ccc2c(c1)OCO2)/C(=C/c1ccc2c(c1)OCO2)C(=O)OC`, the growth with K-562 leukemia was 108%; with MALME-3M melanoma, 101%; in the assay with MDA-MB-231 breast, 107%; in the assay with SF-268 CNS, 96%; in the assay on SF-295 CNS it was 95.3%; in the assay with SF-539 CNS it was 96.1%. The growth in the assay with UACC-257 melanoma was 108%; with M14 melanoma, 99.4%; in the assay with HCT-15 colon, 97.8%; in the assay on HT29 colon, 88.9%; in the assay on SNB-75 CNS, 87.7%; with SNB-19 CNS, 106%. Also, the growth in the assay on U251 CNS was 98.5%; with PC-3 prostate, 93.8%; in the assay with SK-MEL-5 melanoma it was 101%; in the assay with UACC-62 melanoma, 98.6%; in the assay on LOX IMVI melanoma, 90.8%; in the assay on SK-MEL-28 melanoma it was 103%. In addition, the growth in the assay on SK-MEL-2 melanoma was 102%.
As for `CN(C)CC(O)c1ccc2cc(Br)c3ccccc3c2c1` (stereo not drawn), the growth with K-562 leukemia is 24.7%; with MALME-3M melanoma, 97.1%; in the assay with MDA-MB-231 breast, 16.8%; in the assay on SF-268 CNS, 58.5%; in the assay with SF-295 CNS it was 75.6%; in the assay on SF-539 CNS, 65.9%. The growth in the assay on UACC-257 melanoma was 99.2%; with M14 melanoma, 47.2%; with HCT-15 colon, 53.7%; in the assay on HT29 colon it was 22%; in the assay with SNB-75 CNS it was 41.8%; with SNB-19 CNS, 64.7%. For the same compound, the growth with U251 CNS was 56.4%; with PC-3 prostate, 49%; in the assay on SK-MEL-5 melanoma, 62.3%; in the assay with UACC-62 melanoma, -64.8% (active); with LOX IMVI melanoma it was 28.9%; in the assay with SK-MEL-28 melanoma, 32.7%. For the same compound, in the assay on SK-MEL-2 melanoma, the growth is 102%.
With `Clc1nc(Cl)c2c(ncn2C/C=C\Cn2cnc3c(Cl)nc(Cl)nc32)n1`, the growth was -20.6% (active) with K-562 leukemia; -84.8% (active) with MALME-3M melanoma; -100% (active) with MDA-MB-231 breast; 6.36% (active) in the assay on SF-268 CNS; -10.7% (active) with SF-295 CNS; -71.6% (active) in the assay on SF-539 CNS. Moreover, the growth with M14 melanoma is -10.5% (active); in the assay with HCT-15 colon, -85.4% (active); in the assay on HT29 colon, -30.6% (active); in the assay on SNB-75 CNS, -28.9% (active); in the assay on SNB-19 CNS, -15.6% (active); in the assay with U251 CNS, -93.6% (active). The growth is -96.2% (active) in the assay with PC-3 prostate; -91% (active) with SK-MEL-5 melanoma; -79% (active) in the assay with UACC-62 melanoma; -94.2% (active) in the assay with LOX IMVI melanoma; -50.3% (active) with SK-MEL-28 melanoma; 5.02% (active) with SK-MEL-2 melanoma.
`N#Cc1cc(-c2cc3ccccc3o2)oc1N`: the growth in the assay on K-562 leukemia was 2.52% (active); in the assay on MALME-3M melanoma, -5.2% (active); in the assay with MDA-MB-231 breast, -27.1% (active); in the assay with SF-268 CNS it was 29%; with SF-295 CNS, -28.1% (active); in the assay on SF-539 CNS it was -45% (active). The growth in the assay on M14 melanoma is 26.4%; in the assay on HCT-15 colon, 9.98% (active); with HT29 colon it was 7.97% (active); with SNB-75 CNS, 24.4%; in the assay with SNB-19 CNS it was 24.5%; in the assay on U251 CNS it was 3.63% (active). In addition, the growth with PC-3 prostate was -24.5% (active); in the assay with SK-MEL-5 melanoma, -86.7% (active); in the assay on UACC-62 melanoma, 29.2%; in the assay on LOX IMVI melanoma, 3.98% (active); with SK-MEL-28 melanoma it was 41.2%; with SK-MEL-2 melanoma, 10.2%.
As to `CCN(CC)CCC(CNc1c(C)cnc2cc(Cl)ccc12)c1ccc(Cl)c(Cl)c1` (stereo not drawn), the growth in the assay with K-562 leukemia is 1.52% (active); in the assay with MALME-3M melanoma, -52% (active); with MDA-MB-231 breast, 25.5%; in the assay on SF-268 CNS it was 71.8%; in the assay with SF-295 CNS, 65.4%; in the assay with SF-539 CNS, 20.9%. Also, the growth in the assay on UACC-257 melanoma was -49.6% (active); in the assay on M14 melanoma, -64.5% (active); in the assay on HCT-15 colon, 32.3%; in the assay with HT29 colon it was 11.6%; with SNB-75 CNS, 59.2%; in the assay on U251 CNS, 46.4%. Moreover, the growth with PC-3 prostate is 49.4%; in the assay with SK-MEL-5 melanoma it was -92.3% (active); with UACC-62 melanoma it was -48.5% (active); in the assay with LOX IMVI melanoma, 37.8%; in the assay on SK-MEL-28 melanoma, -75.3% (active); in the assay on SK-MEL-2 melanoma it was 107%.
Consider `COc1cc2c(cc1OCCCCCCN1CCN(CC(=O)Nc3ccc(Cl)cc3C(=O)c3ccccc3Cl)CC1)N=CC1CCCN1C2=O` (stereo not drawn), for which the growth with K-562 leukemia is -62.3% (active); with MALME-3M melanoma, -92.3% (active); in the assay with MDA-MB-231 breast, -100% (active); with SF-268 CNS it was -61% (active); with SF-295 CNS, -94.9% (active); in the assay on SF-539 CNS it was -95.2% (active). In addition, the growth in the assay on M14 melanoma is -67.4% (active); in the assay with HCT-15 colon it was -100% (active); with HT29 colon, -56.8% (active); in the assay on SNB-75 CNS, -84.5% (active); with SNB-19 CNS, -77.7% (active); in the assay on U251 CNS it was -100% (active). Further, the growth is -100% (active) in the assay with PC-3 prostate; -100% (active) in the assay with SK-MEL-5 melanoma; -98.7% (active) in the assay on UACC-62 melanoma; -93.9% (active) in the assay with LOX IMVI melanoma; -85.8% (active) with SK-MEL-28 melanoma; -69.6% (active) in the assay on SK-MEL-2 melanoma.
